An excerpt weighted towards active compounds, which were near 2.9% of everything screened.
ERb SRC1 inh = blocks coactivator binding to human estrogen receptor beta; inhibition, % at 25.6 µM; Q92731; AID 633; TR-FRET ER-beta LBD / SRC1-Cy5 peptide binding; receptor agonist-loaded with 1 µM estradiol; actives 1.3% (n = 86,000);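 active = compounds whose percent inhibition of the receptor-coactivator binding signal exceeds about 50% in the single-dose screen, limit read from the data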
Target sequence (Q92731 whole entry, looked up, the tested form may be a part): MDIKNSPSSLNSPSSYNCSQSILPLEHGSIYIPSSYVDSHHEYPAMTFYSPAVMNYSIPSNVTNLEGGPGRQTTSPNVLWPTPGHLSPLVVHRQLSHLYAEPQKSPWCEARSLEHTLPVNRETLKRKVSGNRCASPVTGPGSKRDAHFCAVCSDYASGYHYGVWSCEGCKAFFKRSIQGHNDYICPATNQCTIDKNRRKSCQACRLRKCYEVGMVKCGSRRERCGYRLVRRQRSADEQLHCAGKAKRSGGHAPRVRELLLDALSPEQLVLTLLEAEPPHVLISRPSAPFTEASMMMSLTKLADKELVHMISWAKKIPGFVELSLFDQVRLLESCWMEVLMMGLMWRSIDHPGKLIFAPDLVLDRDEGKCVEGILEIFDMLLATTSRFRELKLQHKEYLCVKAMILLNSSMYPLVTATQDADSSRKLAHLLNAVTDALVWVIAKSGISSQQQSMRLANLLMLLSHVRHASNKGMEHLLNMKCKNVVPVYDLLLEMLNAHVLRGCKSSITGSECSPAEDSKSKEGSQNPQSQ
Candida biofilm = kills Candida albicans biofilms. inhibition, % at 6 µM. actives 0.14% (n = 85,000). C. albicans biofilm + clotrimazole, Alamar Blue;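 active = inhibition above 20%; inactive = inhibition below 20%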;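 also: preformed 24 hr biofilms exposed to compound for 48 hr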
Smad3 FoxH1 inh = blocks human Smad3 binding to FoxH1 peptide; actives 0.29% (n = 88,000); TR-FRET Smad3/Dy647-FoxH1 peptide binding, europium anti-His; AID 630; P84022; inhibition, % at 25 µM;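 active = compounds that reduce the energy-transfer binding signal between the protein and its labelled peptide by more than half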
HePTP inh = inhibitors of human HePTP phosphatase; inhibition, % at 20 µM; AID 521; recombinant HePTP phosphatase activity, OD absorbance; actives 0.64% (n = 110,000); in the data active = inhibition above about 50%
ERa coact pot = ER-alpha (human) coactivator binding potentiation; P03372; coactivator binding (% of control), % at 25.6 µM; actives 1.3% (n = 86,000); AID 639; TR-FRET ERalpha-LBD/SRC-Cy5 coactivator binding, 2 h; 100 = basal binding, no effect; in the data active = activity above about 200%;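 also: binding measured in presence of low estradiol as agonist stimulus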
ERa coact inh = blocks coactivator binding to human estrogen receptor alpha. P03372. TR-FRET ER-alpha LBD / SRC-1 peptide, estradiol-bound. inhibition, % at 25.6 µM. actives 1.7% (n = 86,000). AID 629; in the data active = inhibition above about 50%
A number is an active result; [ ] = another dose, or the depositor's remark.

How did CC1=C(C(=O)Nc2ccc(Br)cc2)C(c2cccs2)NC(=S)N1 (stereo not drawn) do in these assays?
HePTP inh: inactive

Results for O=C(/C=C1\NC2(CCCC2)Cc2ccccc21)N1CCOCC1 ?
ERb SRC1 inh: 83[fluorescence artefact?]; Candida biofilm: inactive; Smad3 FoxH1 inh: inactive; HePTP inh: inactive; ERa coact pot: inactive; ERa coact inh: inactive

What do the screens show for `CCOc1cc(OCC)cc(C(=O)Nc2cccc(S(N)(=O)=O)c2)c1`?
HePTP inh: inactive

What do the screens show for `COc1ccc(NC(=O)/C(C#N)=C/c2cn(CC(=O)Nc3ccccc3)c3ccccc23)cc1`?
HePTP inh: inactive

How did CC(C)CCn1cnc2c([nH]c3cccc(Cl)c32)c1=O do in these assays?
ERb SRC1 inh: inactive; Candida biofilm: inactive; Smad3 FoxH1 inh: inactive; HePTP inh: inactive; ERa coact pot: 596[fluorescence artefact?]; ERa coact inh: inactive

What do the screens show for `O=C1CS/C(=N/N=C/c2ccc(-c3ccc(Cl)cc3)o2)N1`?
HePTP inh: inactive

How did CCOCn1c2ccc(Cl)cc2c2cc(Cl)ccc21 do in these assays?
HePTP inh: inactive

What do the screens show for `CN(C)C1(c2cccs2)CS(=O)(=O)C1`?
HePTP inh: 102

What do the screens show for `Cc1cc(C)n(Cc2ccc(C(=O)O)cc2)n1`?
ERb SRC1 inh: inactive; Candida biofilm: inactive; Smad3 FoxH1 inh: inactive; ERa coact pot: inactive; ERa coact inh: inactive

Results for Cc1cc(C)cc(N2C(=O)NC(=O)/C(=C\c3ccc(I)o3)C2=O)c1 ?
HePTP inh: inactive

Results for N#Cc1ccc(Oc2nc(C(N)=O)cc(-c3ccccc3)n2)cc1 ?
ERb SRC1 inh: inactive; Candida biofilm: inactive; Smad3 FoxH1 inh: inactive; ERa coact pot: inactive; ERa coact inh: inactive

Results for CCc1ccc(N2C(=O)/C(=C/c3ccc(I)o3)C(=O)NC2=S)cc1 ?
HePTP inh: 105

How did Brc1ccc(-c2cn3c(n2)SCC3)cc1 do in these assays?
HePTP inh: inactive

How did O=c1[nH]c2ccc(Cl)cc2c(-c2ccccc2)c1N1CCN(c2ccccn2)CC1 do in these assays?
ERb SRC1 inh: inactive; Candida biofilm: inactive; Smad3 FoxH1 inh: inactive; HePTP inh: inactive; ERa coact pot: 260[fluorescence artefact?]; ERa coact inh: inactive

What do the screens show for `CNc1oc(-c2ccccc2Cl)nc1C#N`?
ERb SRC1 inh: inactive; Candida biofilm: inactive; Smad3 FoxH1 inh: inactive; HePTP inh: inactive; ERa coact pot: inactive; ERa coact inh: inactive

Results for Cc1cc(C)cc(OC(=O)CCN2C(=O)c3ccccc3C2=O)c1 ?
ERb SRC1 inh: inactive; Candida biofilm: inactive; Smad3 FoxH1 inh: inactive; ERa coact pot: inactive; ERa coact inh: inactive

Results for CCOC(=O)c1c(C)nc(C)nc1NC(=O)c1ccccc1 ?
HePTP inh: inactive

How did COc1ccc2c(c1)OCC/C2=N\OC(=O)c1ccccc1F do in these assays?
HePTP inh: inactive

Results for CCc1ccccc1NS(=O)(=O)c1ccc2[nH]cc(C(=O)NCc3ccco3)c(=O)c2c1 ?
ERb SRC1 inh: inactive; Candida biofilm: inactive; Smad3 FoxH1 inh: inactive; HePTP inh: inactive; ERa coact pot: 277[fluorescence artefact?]; ERa coact inh: inactive

Results for C=CCOc1ccc2c(C)cc(=O)oc2c1I ?
HePTP inh: 104

How did CC1CCCCN1CC(=O)Nc1sc2c(c1C#N)CCC2 (stereo not drawn) do in these assays?
ERb SRC1 inh: 53; Candida biofilm: inactive; Smad3 FoxH1 inh: inactive; HePTP inh: inactive; ERa coact pot: inactive; ERa coact inh: inactive

Results for CSc1ccc(S(=O)(=O)Nc2c(C)cccc2C)cc1 ?
ERb SRC1 inh: inactive; Candida biofilm: inactive; Smad3 FoxH1 inh: inactive; HePTP inh: inactive; ERa coact pot: inactive; ERa coact inh: 55

How did CCOc1[nH]c(/N=C/c2ccco2)c(C#N)c1C#N do in these assays?
ERb SRC1 inh: 60; Candida biofilm: inactive; Smad3 FoxH1 inh: inactive; HePTP inh: inactive; ERa coact pot: inactive; ERa coact inh: inactive

What do the screens show for `CCc1ccccc1NS(=O)(=O)c1ccc(SC)cc1`?
ERb SRC1 inh: inactive; Candida biofilm: inactive; Smad3 FoxH1 inh: inactive; HePTP inh: inactive; ERa coact pot: inactive; ERa coact inh: 66[fluorescence artefact?]

How did Cc1cccc2cc(CN(CC3CCCO3)C(=O)c3ccco3)c(=O)[nH]c12 (stereo not drawn) do in these assays?
ERb SRC1 inh: inactive; Candida biofilm: inactive; Smad3 FoxH1 inh: inactive; HePTP inh: inactive; ERa coact pot: inactive; ERa coact inh: inactive

Results for CCN1C(=S)SC(=O)C1=C1C=C(C)N(CCO)C(C)=C1 ?
ERb SRC1 inh: inactive; Candida biofilm: inactive; Smad3 FoxH1 inh: inactive; HePTP inh: inactive; ERa coact pot: 244[fluorescence artefact?]; ERa coact inh: inactive

How did Cc1c(C#N)c2nc3ccccc3n2c(=O)/c1=C/c1sc2ccccc2c1O do in these assays?
HePTP inh: inactive

How did O=C(N/N=C/c1ccccc1O)C1CC(=O)N(c2ccc(Br)cc2)C1 (stereo not drawn) do in these assays?
HePTP inh: inactive

How did CCc1cccc(C)c1NS(=O)(=O)c1ccccc1 do in these assays?
HePTP inh: inactive

Results for CCc1nnc(NC(=O)CSc2nc3c(cc2C#N)CCCC3)s1 ?
ERb SRC1 inh: inactive; Candida biofilm: inactive; Smad3 FoxH1 inh: inactive; HePTP inh: inactive; ERa coact pot: 510[fluorescence artefact?]; ERa coact inh: inactive

What do the screens show for `CCCOc1ccc(N)cc1N`?
ERb SRC1 inh: 99[fluorescence artefact?]; Smad3 FoxH1 inh: inactive; HePTP inh: inactive; ERa coact pot: inactive; ERa coact inh: 99[fluorescence artefact?]

Results for O=c1oc2ccccc2c(Nc2ccc3ccccc3c2)c1[N+](=O)[O-] ?
ERb SRC1 inh: inactive; Candida biofilm: inactive; Smad3 FoxH1 inh: inactive; ERa coact pot: inactive; ERa coact inh: 71[fluorescence artefact?]

What do the screens show for `COc1ccc(CNC(=O)Cc2ccc(Cl)cc2)cc1`?
HePTP inh: inactive

Results for COc1ccc(NC(=O)C(C/C=C(/C)Cl)C(C)=O)cc1 (stereo not drawn) ?
ERb SRC1 inh: inactive; Candida biofilm: 21; Smad3 FoxH1 inh: inactive; ERa coact pot: inactive; ERa coact inh: inactive

Results for COc1ccc(Cl)cc1NC(=O)c1cc2c(C)nn(-c3ccccc3)c2s1 ?
HePTP inh: inactive

What do the screens show for `N#Cc1c(-c2ccco2)cc(-c2ccccn2)nc1N`?
ERb SRC1 inh: 63[fluorescence artefact?]; Candida biofilm: inactive; Smad3 FoxH1 inh: inactive; HePTP inh: inactive; ERa coact pot: inactive; ERa coact inh: 78[fluorescence artefact?]

How did Cc1ccc2nc(NC(=O)CCc3ccccc3)sc2c1 do in these assays?
HePTP inh: inactive

Source: PubChem (several laboratories)
